This is a sample that favours compounds with a hit; in the whole collection about 9.4% have one here.
AMA1 RON2 block: inhibitors of Plasmodium falciparum AMA1-RON2 interaction. AlphaScreen AMA1-biotinylated RON2 peptide binding. Potency, µM (series often up to 58.2 µM), usual class: inhibitors. 360,000 tested, 0.2% active. AID 720542; also: nearly all actives have a fitted effect of over 45% in size
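AMA1 (3D7) with his tag at 25 nM final met compounds first, then biotinylated RON2 peptide at 25 nM; detection used donor plus acceptor beads, 10 µg/mL apiece, read by AlphaScreen after 30 min at room temperature.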
Pf growth 96h: P. falciparum growth inhibition at 96 hours; P. falciparum luciferase reporter growth, 96 h; 320,000 tested, 6.9% active; Potency, µM (series often up to 28.7 µM), actives largely listed as inhibitors; AID 504834
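Infected RBCs, 2% Hct / 0.05% parasitemia final; luciferase-reporter P. falciparum; cpd 96 h, 37 C, 5% CO2; luciferase detection reagent; luminescence.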
SARS PLP yeast: blocks SARS-CoV papain-like protease in a yeast assay; S. cerevisiae expressing SARS-CoV PLpro, growth rescue; Potency, µM (titrated, usually from 32.9 µM), most hits filed as activators; 330,000 tested, 0.19% active; calls by dose curve; also: nearly all actives have a fitted effect of over 55% in size
Pf growth 48h: inhibits P. falciparum growth in the first generation, 48 h; P. falciparum luciferase growth in erythrocytes, 48 h; Potency, µM (top dose mostly 28.7 µM), hits mostly inhibitors; 310,000 tested, 5.9% active; AID 504832
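First compound was added to culture medium, then infected red cells at 0.1% parasitemia and 2% hematocrit (final). After incubation at 37 C under 5% CO2, luciferase detection reagent was dispensed and light output recorded.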
Of the large screens only hits and unclear results are named; the others gave an inactive call. Unless noted, calls follow the shape of the dose curve; as a rule, active = well fitted curve in the direction sought with a large enough effect; inconclusive = small, poorly fitted or top-dose-only effect, or another doubt; inactive = no such curve, though single readings can be large; an effect the other way counts as inactive or inconclusive.

CCCCSc1nc(SCC(=O)NCc2ccco2)c2c3c(sc2n1)COC(C)(CC)C3 (centres undefined)	Pf growth 96h 9.28µM, Pf growth 48h inconclusive
O=C(c1ccoc1)N1CCC2(CC1)Oc1ccc(F)cc1C(=O)C21CC(c2ccc(Cl)cc2)=NO1 (centres undefined)	Pf growth 48h inconclusive
CCc1nc2ccc(C(=O)NCCc3ccc(OC)c(OC)c3)cc2nc1CC	Pf growth 96h inconclusive
Cc1ccc(C)n1-c1cccc(S(=O)(=O)N2CCOCC2)c1	Pf growth 96h 13µM, Pf growth 48h inconclusive
Cc1c(C(=O)Nc2cc(S(=O)(=O)N3CCOCC3)ccc2N2CCOCC2)oc2ccccc12	Pf growth 96h inconclusive, Pf growth 48h 10.4µM
Cc1ccc(NC(=O)c2cc3c(s2)CCCC3)cc1	none
O=C(Nc1ccc2c(c1)OCO2)[C@@H]1CCCN1S(=O)(=O)c1cccc2cccnc12	Pf growth 48h inconclusive
O=C(CSc1ccc2nnc(-c3ccccn3)n2n1)Nc1ccccc1	Pf growth 96h inconclusive, Pf growth 48h 13µM
O=C(O)c1ccccc1	none (no result: Pf growth 96h, Pf growth 48h)
Cc1nnc(SCC(=O)Nc2ccc3c(c2)OCCO3)n1N	none (no result: Pf growth 96h)
O=C(NC1CC1)C1=C[C@H](c2coc3ccccc3c2=O)C[C@H](OCc2ccc(CO)cc2)O1	none (no result: Pf growth 96h, SARS PLP yeast, Pf growth 48h)
O=C(O)CSc1nnc(CNc2cccc(C(F)(F)F)c2)n1Cc1ccco1	Pf growth 96h 6.57µM
CCN1CCN(c2ccc(S(=O)(=O)N3CCCCC3)cc2NC(=O)COc2ccccc2)CC1	Pf growth 96h inconclusive, Pf growth 48h 12µM
COc1ccc(C(=O)NC(=S)N2CCCCC2)cc1	none (no result: Pf growth 48h)
O=C(Nc1cnn(Cc2ccc(Cl)cc2)c1)c1cccs1	Pf growth 96h 6.6µM, Pf growth 48h 4.7µM
COC(=O)c1cnn2c3c(c(C)nc12)CCCC3	Pf growth 96h 0.928µM
COc1ccc(/C=C(\C#N)C(=O)Nc2cc(S(=O)(=O)N3CCCCC3)ccc2N2CCCCC2)cc1	Pf growth 96h 8.3µM, Pf growth 48h inconclusive
CC(=O)NCCC(=O)Nc1cc(S(=O)(=O)N2CCCCC2)ccc1N1CCCCC1	Pf growth 96h 1.17µM, Pf growth 48h 1.17µM
O=C(Cc1n[nH]c(=O)c2ccccc12)NCc1ccc(Cl)cc1	none
CCOC(=O)c1c(C)n(C)c2ccc(O)c(S(=O)(=O)c3ccccc3)c12	none (no result: Pf growth 96h)
C=CCNC(=O)C1CCN(c2c([N+](=O)[O-])cc(C(F)(F)F)cc2[N+](=O)[O-])CC1	Pf growth 96h 9.3µM, Pf growth 48h 5.2µM
COc1cc(/C=C(\C#N)c2ccccn2)ccc1OCc1ccc(Cl)cc1	Pf growth 96h 5.2µM, Pf growth 48h 6.6µM
CCOC(=O)c1c(CN2CCN(CCO)CC2)n(C)c2cc(Br)c(OC)cc12	Pf growth 48h 10.4µM
c1ccc(-c2c(-c3ccccc3)n(Cc3ccco3)c3ncnc(NCCCn4ccnc4)c23)cc1	AMA1 RON2 block inconclusive, Pf growth 96h 2.08µM (no result: Pf growth 48h)
COc1ccc(-c2nc(C#N)c(NC(C)c3ccccc3)o2)cc1OC (centres undefined)	Pf growth 96h inconclusive, Pf growth 48h 15µM
Cc1cc(C(=O)N/N=C/c2ccc(-c3ccccc3Cl)o2)n[nH]1	Pf growth 96h inconclusive, Pf growth 48h inconclusive
CC[C@H]1CN2CCC1C[C@H]2[C@H](O)c1ccnc2ccc(OC)cc12 (some centres undefined)	Pf growth 96h 0.0522µM, Pf growth 48h 0.0928µM (no result: SARS PLP yeast)
CCOc1ccc(N2C(=O)CC(N3CCN(c4ccccc4OC)CC3)C2=O)cc1 (centres undefined)	Pf growth 96h 2.6µM, Pf growth 48h 2.9µM
O=C(Nc1cnn(Cc2ccc(Cl)c(Cl)c2)c1)C12CC3CC(CC(C3)C1)C2	Pf growth 96h 7.4µM, Pf growth 48h 13µM
Cc1c2c(nc3c(C(=O)NC4CCCC4)cnn13)CCCC2	Pf growth 96h inconclusive
Cc1ccc(Cn2ccc(=O)c(OCc3c(Cl)cccc3Cl)c2C)cc1	Pf growth 96h 4.1µM (no result: Pf growth 48h)
CNC(C)Cc1ccccc1Sc1ccc(O)cc1 (centres undefined)	Pf growth 96h inconclusive, Pf growth 48h inconclusive
CCOc1cc(C(=O)Nc2ccc(S(=O)(=O)Nc3cc(C)on3)cc2)cc(OCC)c1OCC	Pf growth 96h 10.4µM, Pf growth 48h inconclusive
Cc1ccc(N2C(=O)[C@@H]3[C@H](C2=O)C2CCCN2[C@@H]3C(=O)c2ccccc2)cc1 (some centres undefined)	Pf growth 96h inconclusive, Pf growth 48h 12µM
Cc1noc(C)c1CSCC(=O)Nc1ccc(S(=O)(=O)C(F)F)cc1	Pf growth 96h 4.7µM
CCOC(=O)N1CCN(c2nc3ccc(C(=O)c4ccccc4)cc3n3cnnc23)CC1	Pf growth 96h inconclusive, Pf growth 48h inconclusive
CCOC(=O)c1ccc(COC(=O)c2ccc3c(c2)-c2ccccc2C3=O)cc1	SARS PLP yeast inconclusive
O=C(Nc1ccc(Br)c2ccccc12)c1ccc2ccccc2c1O	Pf growth 96h 9.28µM, Pf growth 48h 11.7µM
Cc1oc(C(=O)O)cc1COc1ccc2c(C)cc(=O)oc2c1	Pf growth 96h 2.08µM
CN(C(=O)c1c(Cl)nc2sccn12)C1CCCCC1	Pf growth 96h inconclusive
CC(C)(CO)CNc1ccn2nccc2n1	none (no result: Pf growth 96h, SARS PLP yeast, Pf growth 48h)
CCOc1cccc(NC(=O)C2CCCN(S(=O)(=O)c3ccc(-n4cnnn4)cc3)C2)c1 (centres undefined)	Pf growth 48h inconclusive (no result: Pf growth 96h)
CCc1nnc(NS(=O)(=O)c2ccccc2)s1	Pf growth 96h inconclusive
Cc1cc(C)n(-c2nc(NCCN(C)C)c3c4c(sc3n2)COC(C)(C)C4)n1	Pf growth 96h inconclusive, Pf growth 48h inconclusive
COc1ccc(CCNC(=O)CCSc2nc(-c3ccco3)cc(C(F)(F)F)n2)cc1OC	Pf growth 96h inconclusive, Pf growth 48h 9.28µM
Cc1ccc(NS(=O)(=O)c2cc(NC(=O)c3cc4c(s3)CCCC4)ccc2C)c(C)c1	Pf growth 96h 10µM, Pf growth 48h inconclusive
Fc1ccc2c(c1)C1C=CCC1C(c1cc3c(cc1Br)OCO3)N2 (centres undefined)	Pf growth 48h 5.2µM
CCCc1ccc2oc(C(=O)N(Cc3ccncc3)CC3CCCO3)c(C)c2c1 (centres undefined)	Pf growth 48h 9.3µM
COc1ccc(-n2c(Cc3cccn3C)nnc2SCC(=O)Nc2ccc(Cl)cc2)cc1	Pf growth 48h 11.7µM
Cc1cc(SCC(=O)Nc2ccc3[nH]c(=O)[nH]c3c2)nc2ccccc12	none (no result: Pf growth 96h, Pf growth 48h)
Cc1ccc(-n2c(=O)[nH]cc(C(=O)Nc3ccc4c(c3)OCCO4)c2=O)cc1	none (no result: Pf growth 96h)
O=C(Nc1cccc(S(=O)(=O)N2CCCCC2)c1)c1ccccc1NS(=O)(=O)c1ccc(F)cc1	Pf growth 96h 8.3µM, Pf growth 48h 12µM
Cc1cc([N+](=O)[O-])nn1CCCC(=O)Nc1sc2c(c1C(N)=O)CCCC2	Pf growth 48h inconclusive
C/C(=N\NC(=O)CN(c1ccccc1)S(C)(=O)=O)c1ccccc1O	Pf growth 96h inconclusive, Pf growth 48h 12µM
Cn1c(NC2CCCCC2)cc(=O)n(C)c1=O	Pf growth 96h 10.4µM, Pf growth 48h inconclusive
CCCC(CCC)C(=O)OC1C[C@H]2CC[C@@H](C1)[N+]2(C)C (some centres undefined)	Pf growth 96h 4.3µM, Pf growth 48h 12µM
CC(=O)N1CCc2cc(S(=O)(=O)NC(C(=O)Nc3ccc4c(c3)OCCO4)C(C)C)ccc21 (centres undefined)	Pf growth 96h inconclusive
